Assay results: PubChem BioAssay (NCI)
Compounds without any hit were thinned out: in the full panel of roughly 83,000, 20% have a hit.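 Note: values are percent growth. 100 is the growth of untreated cells, values between 100 and 0 indicate rising inhibition; between -100 and 0 indicates cell death.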 A number with no mark means an inactive call. Activity calls are given as the source filed them. How the source made its calls: active means growth percent below 10; inactive means the rest.

system: COLO 205 colon; experiment: NCI-60 one-dose screen, 48 h (100 = growth as untreated, 0 = no growth, -100 = all killed); conditions: 10 µM

SMILES	growth
COc1cc2c3c(n(CCCNCCO)c(=O)c2cc1OC)-c1nc2c(cc1C3=O)OCO2	2.13% (active)
COc1ccc2[nH]cc(/C=N/Nc3ccc(Br)cn3)c2c1	37.4%
O=C(Cn1cc(CSc2nnc3oc4ccccc4n23)nn1)Nc1cccc(Cl)c1	97.8%
O=C(NO)c1ccc(Cn2ccc3c(Nc4ccccc4)ncnc32)cc1	-84.9% (active)
COc1ccc(-c2nc(-c3ccccc3)c(-c3ccccc3)n2-c2ccc(S(=O)(=O)Nc3ncccn3)cc2)cc1OC	133%
O=C(CSc1ccc(-c2ccc(Cl)cc2)nn1)Nc1ccc(Cl)c(C(F)(F)F)c1	74.8%
CC1(C)[C@@H](NCO)CC[C@]2(C)[C@H]3C(=O)C=C4[C@@H]5C[C@](C)(CO)CC[C@]5(C)CC[C@@]4(C)[C@]3(C)CC[C@@H]12	24.6%
Cn1cc(-c2cc(N)n3nc(-c4c[nH]c5ccc(Br)cc45)cc3n2)c2cccnc21	-85.8% (active)
Nc1nnc(-c2c[nH]c3ncccc23)c(-c2c[nH]c3ccc(Br)cc23)n1	66.9%
N#Cc1ccc(-c2nn(-c3ccc(C(=O)O)cc3)cc2CNc2ccc(Cl)cc2)cc1	142%
O=C(c1ccc(O)cc1)C1[C@H](c2ccccc2Br)[C@@H](c2ccccc2)NC12C(=O)Nc1ccc(Cl)cc12 (some centres not stated)	-76.9% (active)
COc1nccnc1NS(=O)(=O)c1ccc(NC2=C(Cl)C(=O)c3nc(C)ccc3C2=O)cc1	134%
CCOC(=O)C1=C(N)N(c2ccc(Cl)cc2)C2=C(C(=O)CC(C)(C)C2)C1c1ccc(N2CCOCC2)cc1 (configuration not stated)	99.8%
CN(C(=O)c1ccc(C(C)(C)C)cc1)c1sc2c(c1C#N)CCC(=O)C2	80.7%
Cc1cc(C)nc(SCC(=O)Nc2ccc(S(N)(=O)=O)cc2)n1	124%
COc1ccc2[nH]c(O)c(N=NC(=O)c3cc(-c4ccc(C)cc4)nc4ccccc34)c2c1	112%
O=C1Nc2ccc(Cl)cc2/C1=C/c1cccc(OCc2ccccn2)c1	-45.9% (active)
Nc1nc(-c2ccccc2)cs1	108%
COc1ccc2c3nc4cc(C)c(C)cc4nc3n(CCN(C)C)c2c1	62.5%

SMILES	growth
O=C(c1ccc(Cl)cc1)C1[C@H](c2ccc(Br)cc2)[C@@H](c2ccccc2)NC12C(=O)Nc1ccc(Cl)cc12 (some centres not stated)	-87.7% (active)
CC(=O)Nc1ccc(-c2cn(-c3cccc(C(=O)Nc4ccc(Cl)c(C(F)(F)F)c4)c3)nn2)cn1	-40.9% (active)
COc1ccc2nc(Cl)c(-c3cc(-c4ccccc4)nc(N)n3)cc2c1	53.7%
CN1CCN(c2ccc(Nc3nc(NCCCNC(=O)C4CCCCC4)c4sccc4n3)cc2)CC1	68.8%
COc1ccc(NC(=O)CSc2nnc(-c3ccc4nc(-c5ccc(Cl)cc5)[nH]c4c3)o2)cc1	96.8%
CCCCCc1ccc(S(=O)(=O)Nc2cc(-c3csc(N(C)C(C)=O)n3)ccc2N2CCN(C)CC2)cc1	-65.6% (active)
COc1ccc(NC(=O)Nc2ccc(OCC(=O)N=Nc3c(O)[nH]c4ccc([N+](=O)[O-])cc34)cc2)cc1	112%
O=S(=O)(Nc1ncccn1)c1ccc(-n2c(-c3ccccc3)nc(-c3ccccc3)c2-c2ccccc2)cc1	130%
O=c1oc2ccc(-c3ccc(F)cc3F)cc2c(=O)n1-c1ccc(Cl)c(C(F)(F)F)c1	-81.3% (active)
CN1CCN(Cc2ccc(C(=O)Nc3cccc(Nc4ccc5c(O)cccc5n4)c3)cc2C(F)(F)F)CC1	-78.6% (active)
O=C(c1ccc(-n2c(=O)[nH]c3ccccc3c2=O)cc1)N1CCOCC1	110%
Cc1ccc(C(=O)Nc2ccc(-n3c(C)nc4c(cnn4-c4ccccc4)c3=O)cc2)cc1	77.4%
O=C(Nc1ccccc1)Nc1nc2ccccc2s1	50.8%
COc1cc2c(c(OC)c1OC)C(=O)CC(c1cccc(NC(=O)c3cccc(N)c3)c1)O2 (configuration not stated)	102%
CCN1CCN(Cc2ccc(C(=O)Nc3cccc(-c4cn(-c5ccc6oc(=O)ccc6c5)nn4)c3)cc2C(F)(F)F)CC1	48.1%
CCOC(=O)C1NN(c2ccc(S(N)(=O)=O)cc2)c2nc3nc(-c4cccs4)cc(-c4cccs4)c3c(=O)n21 (configuration not stated)	81.1%
O=c1c2ccccc2nc(COc2ccccc2)n1/N=C/c1ccc(N2CCCC2)cc1	142%
COc1ccc(-c2ccc(/C=N/NC(=O)c3[nH]c4ccc(Br)cc4c3-c3ccccc3)s2)cc1	97.6%
